The source of these data is ChEMBL document CHEMBL1961873, “Compounds: GSK PKIS; Assays: Nanosyn kinase panel” (2012).

The target in assay [1] is Fibroblast growth factor receptor 4 (Homo sapiens) (UniProt P22455). As to conditions: at 1 µM.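 Further: reported figure is the averaged percent inhibition of FGFR4, from the GSK PKIS kinase screening panel.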
Assay [2] addresses Tyrosine-protein kinase Fgr (Homo sapiens) (UniProt P09769). As to conditions: at 0.1 µM.
The target is the same in assay [3]. As to conditions: at 1 µM.
Assay [4] addresses Vascular endothelial growth factor receptor 1 (Homo sapiens) (UniProt P17948). The conditions noted are these: at 0.1 µM.
The target is the same in assay [5]. The conditions noted are these: at 1 µM.
For assay [6], the target named is Receptor-type tyrosine-protein kinase FLT3 (Homo sapiens) (UniProt P36888). As to conditions: at 0.1 µM.
For assay [7] the target is unchanged. As to conditions: at 1 µM.
Assay [8] concerns T1, Receptor-type tyrosine-protein kinase FLT3 (Homo sapiens), P36888 [D835Y].
T1 sequence (whole entry): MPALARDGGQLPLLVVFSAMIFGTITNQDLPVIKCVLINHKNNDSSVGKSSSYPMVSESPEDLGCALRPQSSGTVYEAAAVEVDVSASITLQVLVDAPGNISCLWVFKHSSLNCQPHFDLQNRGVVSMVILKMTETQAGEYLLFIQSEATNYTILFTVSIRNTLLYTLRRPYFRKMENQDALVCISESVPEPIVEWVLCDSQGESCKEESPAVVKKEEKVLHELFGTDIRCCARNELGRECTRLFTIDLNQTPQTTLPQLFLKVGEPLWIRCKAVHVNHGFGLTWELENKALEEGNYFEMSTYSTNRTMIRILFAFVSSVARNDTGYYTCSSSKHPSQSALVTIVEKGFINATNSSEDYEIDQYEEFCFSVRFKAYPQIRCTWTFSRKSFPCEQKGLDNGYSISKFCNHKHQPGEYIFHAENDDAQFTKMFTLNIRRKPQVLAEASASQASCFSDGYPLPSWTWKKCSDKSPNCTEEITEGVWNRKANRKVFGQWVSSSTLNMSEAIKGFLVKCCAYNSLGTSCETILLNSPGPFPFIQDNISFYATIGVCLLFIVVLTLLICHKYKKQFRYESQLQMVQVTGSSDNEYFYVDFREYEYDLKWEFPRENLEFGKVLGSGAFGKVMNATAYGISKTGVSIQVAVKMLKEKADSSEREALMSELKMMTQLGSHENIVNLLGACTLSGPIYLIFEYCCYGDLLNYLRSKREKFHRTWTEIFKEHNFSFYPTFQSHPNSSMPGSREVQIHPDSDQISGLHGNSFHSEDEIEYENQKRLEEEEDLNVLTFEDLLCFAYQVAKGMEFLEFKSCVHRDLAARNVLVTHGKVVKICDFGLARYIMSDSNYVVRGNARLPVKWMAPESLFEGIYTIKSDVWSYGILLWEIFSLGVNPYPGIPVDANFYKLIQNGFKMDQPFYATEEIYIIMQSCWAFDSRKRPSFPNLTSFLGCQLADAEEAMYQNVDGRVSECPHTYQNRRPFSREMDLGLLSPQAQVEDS
The conditions noted are these: at 0.1 µM.

Assay [9] concerns the target Non-receptor tyrosine-protein kinase TYK2 (Homo sapiens) (UniProt P29597). As to conditions: at 1 µM.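 Further: values are mean percent inhibition of TYK2 kinase.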
Assay [10] concerns the target T2, Tyrosine-protein kinase receptor TYRO3 (Homo sapiens) (UniProt Q06418).
T2 sequence (whole entry): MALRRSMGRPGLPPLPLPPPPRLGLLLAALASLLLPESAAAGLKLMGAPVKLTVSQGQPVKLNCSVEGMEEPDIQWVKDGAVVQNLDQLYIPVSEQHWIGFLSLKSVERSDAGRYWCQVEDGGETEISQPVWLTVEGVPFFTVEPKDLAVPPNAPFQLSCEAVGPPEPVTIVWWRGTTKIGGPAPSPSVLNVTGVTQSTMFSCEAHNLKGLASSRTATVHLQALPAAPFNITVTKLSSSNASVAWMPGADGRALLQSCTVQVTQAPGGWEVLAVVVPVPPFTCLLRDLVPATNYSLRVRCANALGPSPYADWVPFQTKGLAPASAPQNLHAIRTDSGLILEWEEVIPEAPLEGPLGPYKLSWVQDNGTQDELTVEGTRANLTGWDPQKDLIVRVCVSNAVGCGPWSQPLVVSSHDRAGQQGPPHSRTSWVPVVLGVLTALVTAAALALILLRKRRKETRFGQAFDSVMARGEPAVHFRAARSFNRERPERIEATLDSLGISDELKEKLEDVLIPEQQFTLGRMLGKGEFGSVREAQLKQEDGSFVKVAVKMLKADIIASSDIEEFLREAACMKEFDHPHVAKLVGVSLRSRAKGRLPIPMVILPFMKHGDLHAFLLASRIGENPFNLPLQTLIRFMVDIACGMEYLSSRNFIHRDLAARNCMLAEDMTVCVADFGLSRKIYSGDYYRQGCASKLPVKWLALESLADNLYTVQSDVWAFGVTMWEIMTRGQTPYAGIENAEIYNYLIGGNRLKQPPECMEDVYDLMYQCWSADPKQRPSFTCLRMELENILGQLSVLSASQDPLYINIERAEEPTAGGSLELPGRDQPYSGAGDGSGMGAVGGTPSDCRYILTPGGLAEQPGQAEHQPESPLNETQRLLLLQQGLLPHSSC
The conditions noted are these: at 0.1 µM.

In assay [11] the target is T2, Tyrosine-protein kinase receptor TYRO3 (Homo sapiens). The conditions noted are these: at 1 µM.
For assay [12], the target named is Tyrosine-protein kinase Yes (Homo sapiens) (UniProt P07947). As to conditions: at 0.1 µM.
Tyrosine-protein kinase Yes (Homo sapiens), sequence (P07947 2-543 limits assumed): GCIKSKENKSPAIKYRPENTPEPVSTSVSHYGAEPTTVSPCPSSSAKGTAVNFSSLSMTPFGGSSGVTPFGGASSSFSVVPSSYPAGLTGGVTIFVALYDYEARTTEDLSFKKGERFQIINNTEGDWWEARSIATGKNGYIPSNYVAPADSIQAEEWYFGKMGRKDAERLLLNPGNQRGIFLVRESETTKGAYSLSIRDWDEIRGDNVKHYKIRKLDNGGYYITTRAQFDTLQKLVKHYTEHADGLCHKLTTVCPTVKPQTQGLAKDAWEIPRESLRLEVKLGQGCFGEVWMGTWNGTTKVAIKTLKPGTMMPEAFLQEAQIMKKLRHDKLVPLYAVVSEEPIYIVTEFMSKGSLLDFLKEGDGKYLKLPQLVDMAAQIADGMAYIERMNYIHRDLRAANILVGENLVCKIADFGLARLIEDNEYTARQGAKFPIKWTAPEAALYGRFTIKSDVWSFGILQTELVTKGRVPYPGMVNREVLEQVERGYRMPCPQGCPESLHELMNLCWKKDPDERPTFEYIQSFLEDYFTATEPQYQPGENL
The target is the same in assay [13]. As to conditions: at 1 µM.
Assay [14] deals with T3, Tyrosine-protein kinase ZAP-70 (Homo sapiens) (UniProt P43403).
T3 sequence (whole entry): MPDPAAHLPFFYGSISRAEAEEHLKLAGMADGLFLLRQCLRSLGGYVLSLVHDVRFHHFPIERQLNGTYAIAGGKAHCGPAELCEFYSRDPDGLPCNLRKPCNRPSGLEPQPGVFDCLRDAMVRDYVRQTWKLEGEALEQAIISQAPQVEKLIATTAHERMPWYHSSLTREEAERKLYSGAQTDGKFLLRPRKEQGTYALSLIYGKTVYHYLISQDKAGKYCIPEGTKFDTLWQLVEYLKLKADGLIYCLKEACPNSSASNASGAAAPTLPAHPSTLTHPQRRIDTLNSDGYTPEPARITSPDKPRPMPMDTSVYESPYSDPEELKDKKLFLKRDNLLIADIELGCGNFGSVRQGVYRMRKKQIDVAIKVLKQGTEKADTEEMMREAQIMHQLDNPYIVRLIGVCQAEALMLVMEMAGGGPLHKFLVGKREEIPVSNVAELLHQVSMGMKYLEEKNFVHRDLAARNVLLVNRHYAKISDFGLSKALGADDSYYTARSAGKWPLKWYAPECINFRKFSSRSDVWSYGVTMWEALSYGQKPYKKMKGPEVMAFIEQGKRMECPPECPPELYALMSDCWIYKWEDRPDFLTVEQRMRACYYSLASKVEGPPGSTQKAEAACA
The conditions noted are these: at 0.1 µM.

For assay [15], the target named is T3, Tyrosine-protein kinase ZAP-70 (Homo sapiens). The conditions noted are these: at 1 µM.
Assay [16] deals with Serine/threonine-protein kinase B-raf (Homo sapiens) (UniProt P15056). As to conditions: at 0.1 µM.
Serine/threonine-protein kinase B-raf (Homo sapiens), sequence (P15056 whole entry): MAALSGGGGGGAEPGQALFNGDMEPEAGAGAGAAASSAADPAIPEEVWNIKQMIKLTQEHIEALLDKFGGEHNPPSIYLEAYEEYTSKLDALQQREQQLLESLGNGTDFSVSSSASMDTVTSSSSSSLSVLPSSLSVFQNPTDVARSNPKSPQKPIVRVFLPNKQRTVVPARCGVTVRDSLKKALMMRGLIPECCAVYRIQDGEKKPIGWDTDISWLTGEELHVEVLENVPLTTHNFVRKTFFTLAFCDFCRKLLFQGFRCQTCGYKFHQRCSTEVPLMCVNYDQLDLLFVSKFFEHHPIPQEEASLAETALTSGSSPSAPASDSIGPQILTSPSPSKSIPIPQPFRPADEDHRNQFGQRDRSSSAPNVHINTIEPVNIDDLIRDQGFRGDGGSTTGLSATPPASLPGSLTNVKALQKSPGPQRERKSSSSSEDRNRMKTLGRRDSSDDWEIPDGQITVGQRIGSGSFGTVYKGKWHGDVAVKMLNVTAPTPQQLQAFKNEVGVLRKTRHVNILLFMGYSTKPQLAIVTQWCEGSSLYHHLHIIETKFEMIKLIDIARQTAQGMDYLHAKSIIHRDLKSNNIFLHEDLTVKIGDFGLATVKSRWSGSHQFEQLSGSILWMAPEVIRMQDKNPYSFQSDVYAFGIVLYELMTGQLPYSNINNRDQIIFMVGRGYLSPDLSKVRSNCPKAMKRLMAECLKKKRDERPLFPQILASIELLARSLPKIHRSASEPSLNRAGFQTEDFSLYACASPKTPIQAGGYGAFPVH
Assay [17] has the same target. The conditions noted are these: at 1 µM.
Assay [18] relates to Serine/threonine-protein kinase B-raf (Homo sapiens), P15056 [V600E]. As to conditions: at 0.1 µM.
Serine/threonine-protein kinase B-raf (Homo sapiens), P15056 [V600E], sequence (P15056 whole entry V600E): as the sequence (P15056 whole entry) above, with V600E counted along it
Assay [19] has the same test system. As to conditions: at 1 µM.
Assay [20] deals with RAF proto-oncogene serine/threonine-protein kinase (Homo sapiens) (UniProt P04049). The conditions noted are these: at 0.1 µM.
RAF proto-oncogene serine/threonine-protein kinase (Homo sapiens), sequence (P04049 whole entry): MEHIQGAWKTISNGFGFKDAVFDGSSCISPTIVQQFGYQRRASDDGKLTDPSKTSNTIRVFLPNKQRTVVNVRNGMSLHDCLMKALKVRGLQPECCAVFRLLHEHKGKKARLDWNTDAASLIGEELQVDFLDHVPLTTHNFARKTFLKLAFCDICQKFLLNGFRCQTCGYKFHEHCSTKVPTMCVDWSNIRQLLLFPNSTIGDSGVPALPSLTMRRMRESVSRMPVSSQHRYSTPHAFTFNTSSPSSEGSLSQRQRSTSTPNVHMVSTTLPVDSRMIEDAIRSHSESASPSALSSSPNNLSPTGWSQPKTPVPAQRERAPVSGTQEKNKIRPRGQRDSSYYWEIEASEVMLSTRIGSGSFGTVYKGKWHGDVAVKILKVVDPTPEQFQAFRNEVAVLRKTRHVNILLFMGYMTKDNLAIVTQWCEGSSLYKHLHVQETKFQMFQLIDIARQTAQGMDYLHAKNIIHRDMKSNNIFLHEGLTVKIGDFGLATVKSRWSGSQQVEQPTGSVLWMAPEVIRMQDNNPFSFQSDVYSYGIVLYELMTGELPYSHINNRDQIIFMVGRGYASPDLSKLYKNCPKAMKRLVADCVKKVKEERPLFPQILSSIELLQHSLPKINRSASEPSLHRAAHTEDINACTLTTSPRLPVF

Each structure is given as a SMILES string.

Fibroblast growth factor receptor 4 (Homo sapiens), sequence (P22455 22-802 limits assumed): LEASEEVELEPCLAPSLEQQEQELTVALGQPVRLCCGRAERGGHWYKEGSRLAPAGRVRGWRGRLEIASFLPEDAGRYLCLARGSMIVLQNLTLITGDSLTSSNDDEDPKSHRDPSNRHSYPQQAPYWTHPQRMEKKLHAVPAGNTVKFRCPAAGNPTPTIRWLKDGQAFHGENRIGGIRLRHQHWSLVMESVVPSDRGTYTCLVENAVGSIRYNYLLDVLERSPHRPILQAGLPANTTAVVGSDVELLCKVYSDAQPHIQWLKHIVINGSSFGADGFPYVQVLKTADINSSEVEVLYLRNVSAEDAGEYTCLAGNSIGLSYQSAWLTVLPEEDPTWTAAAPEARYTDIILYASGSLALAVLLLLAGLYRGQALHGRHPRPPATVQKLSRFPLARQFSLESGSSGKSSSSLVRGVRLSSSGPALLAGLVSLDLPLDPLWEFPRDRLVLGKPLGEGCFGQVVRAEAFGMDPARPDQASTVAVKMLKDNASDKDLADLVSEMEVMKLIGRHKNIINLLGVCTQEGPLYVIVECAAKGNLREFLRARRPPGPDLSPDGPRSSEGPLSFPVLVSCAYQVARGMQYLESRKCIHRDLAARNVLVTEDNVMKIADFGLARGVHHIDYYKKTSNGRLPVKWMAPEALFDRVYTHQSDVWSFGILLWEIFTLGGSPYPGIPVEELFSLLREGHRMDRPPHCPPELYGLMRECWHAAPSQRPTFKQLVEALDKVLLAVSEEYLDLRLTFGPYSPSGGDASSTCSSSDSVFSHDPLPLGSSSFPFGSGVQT
Vascular endothelial growth factor receptor 1 (Homo sapiens), sequence (P17948 whole entry): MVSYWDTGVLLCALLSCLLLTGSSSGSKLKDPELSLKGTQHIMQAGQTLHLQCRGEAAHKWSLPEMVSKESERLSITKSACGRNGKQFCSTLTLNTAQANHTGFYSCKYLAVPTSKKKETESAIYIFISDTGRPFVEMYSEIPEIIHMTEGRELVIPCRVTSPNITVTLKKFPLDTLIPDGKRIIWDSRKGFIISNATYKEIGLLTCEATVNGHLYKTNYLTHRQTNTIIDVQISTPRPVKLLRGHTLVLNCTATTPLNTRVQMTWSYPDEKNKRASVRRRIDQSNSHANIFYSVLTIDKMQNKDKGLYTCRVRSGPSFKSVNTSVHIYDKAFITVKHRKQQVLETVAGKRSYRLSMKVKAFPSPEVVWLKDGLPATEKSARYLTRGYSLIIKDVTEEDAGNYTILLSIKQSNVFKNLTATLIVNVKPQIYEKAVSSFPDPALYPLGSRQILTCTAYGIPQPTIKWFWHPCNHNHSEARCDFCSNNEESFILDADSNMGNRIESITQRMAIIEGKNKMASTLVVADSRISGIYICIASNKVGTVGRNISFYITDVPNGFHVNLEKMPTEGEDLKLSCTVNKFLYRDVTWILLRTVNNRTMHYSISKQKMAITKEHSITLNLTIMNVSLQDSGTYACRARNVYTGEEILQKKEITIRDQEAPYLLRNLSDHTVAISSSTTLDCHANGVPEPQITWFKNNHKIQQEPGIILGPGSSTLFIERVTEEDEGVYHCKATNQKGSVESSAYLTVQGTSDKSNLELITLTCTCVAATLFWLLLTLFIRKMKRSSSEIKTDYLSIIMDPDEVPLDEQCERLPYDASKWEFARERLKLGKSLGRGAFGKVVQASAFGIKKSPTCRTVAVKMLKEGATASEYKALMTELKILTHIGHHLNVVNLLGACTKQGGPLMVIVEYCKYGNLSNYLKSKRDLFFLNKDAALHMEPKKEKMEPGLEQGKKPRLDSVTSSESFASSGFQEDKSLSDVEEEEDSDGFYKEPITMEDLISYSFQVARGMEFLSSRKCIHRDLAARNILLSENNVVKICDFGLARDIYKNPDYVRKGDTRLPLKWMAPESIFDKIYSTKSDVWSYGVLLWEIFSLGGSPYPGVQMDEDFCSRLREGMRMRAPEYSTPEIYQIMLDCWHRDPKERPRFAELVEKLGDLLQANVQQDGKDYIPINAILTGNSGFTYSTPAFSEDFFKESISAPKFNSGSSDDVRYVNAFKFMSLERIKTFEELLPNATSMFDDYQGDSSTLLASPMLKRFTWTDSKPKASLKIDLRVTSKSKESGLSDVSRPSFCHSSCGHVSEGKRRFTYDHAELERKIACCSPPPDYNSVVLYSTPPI
Tyrosine-protein kinase Fgr (Homo sapiens), sequence (P09769 2-529 limits assumed): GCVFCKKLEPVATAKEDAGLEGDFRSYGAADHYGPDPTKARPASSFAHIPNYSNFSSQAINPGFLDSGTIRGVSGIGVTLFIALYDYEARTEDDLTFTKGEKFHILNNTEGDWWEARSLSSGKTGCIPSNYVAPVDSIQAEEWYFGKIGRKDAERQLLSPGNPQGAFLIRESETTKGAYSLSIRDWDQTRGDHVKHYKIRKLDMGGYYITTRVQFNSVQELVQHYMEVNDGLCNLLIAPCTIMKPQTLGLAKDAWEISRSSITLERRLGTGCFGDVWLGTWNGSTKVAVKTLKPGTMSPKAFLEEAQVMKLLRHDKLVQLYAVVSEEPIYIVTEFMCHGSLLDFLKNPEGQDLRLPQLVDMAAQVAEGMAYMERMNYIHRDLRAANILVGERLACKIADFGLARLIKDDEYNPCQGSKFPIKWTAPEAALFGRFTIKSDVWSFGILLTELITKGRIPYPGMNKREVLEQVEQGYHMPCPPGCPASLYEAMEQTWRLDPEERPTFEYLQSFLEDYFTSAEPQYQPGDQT

In the case of `CNC(=O)c1cncc(/C=C/c2c(C)cccc2C)c1`, the inhibition in assay [1] is -4.47%; in [2], 6.6%; in assay [3], 29.6%; in assay [4], 1.75%; in assay [5], 1.51%; in assay [6], -1.59%. The inhibition in assay [7] was determined as 1.3%; in assay [8], 3.49%; in assay [9] it was 0.52%; in [10] it was 0.85%; in assay [11] it was 2.18%; in [12], 6.81%. Also, the inhibition in assay [13] was 33%; in assay [14] it was -2.13%; in assay [15], -4.22%; in [16] it was 0.8%; in assay [17], 5.69%; in assay [18], -0.11%. Further, the figures for the inhibition in [19] and in assay [20] were 2.82% and -5.49%, respectively.

For the compound `CN(c1ccc(NC(=O)Nc2c(Cl)cccc2Cl)cc1)c1ccnc(Nc2cccc(CS(C)(=O)=O)c2)n1`, the inhibition in assay [1] stood at 2.06%; in assay [2] it was 24.3%; in assay [3], 51.9%; in assay [4], 38.5%; in assay [5], 51%; in assay [6], 78.2%. Moreover, the inhibition in assay [7] worked out at 84.9%; in assay [8] it was 28.2%; in assay [9] it was 1.51%; in assay [10] it was 4.61%; in assay [11], 17.4%; in [12] it was 17.6%. In addition, the inhibition is 28.2% in assay [13]; 4.97% in assay [14]; 9.82% in assay [15]; 1.79% in assay [16]; 4.11% in assay [17]; 2.49% in assay [18]. Further, the inhibition in assay [19] amounted to 5.8%; in [20], 0.7%.

As to `Fc1ccc(-c2ncn(C3CCNCC3)c2-c2ccnc(Oc3ccc(F)c(F)c3)n2)cc1`, the inhibition in [1] is -4.24%; in [2], 2.76%; in assay [3] it was 3.69%; in assay [4], 0.45%; in [5] it was 4.56%; in assay [6] it was -1.09%. Moreover, the inhibition in assay [7] is 4.18%; in assay [8], -2.41%; in assay [9], -5.44%; in assay [10], 1.82%; in assay [11] it was 1.35%; in assay [12], 2.3%. The inhibition is 0.42% in [13]; -5.04% in assay [14]; -3.78% in [15]; 6.07% in assay [16]; 6.2% in assay [17]; 4.48% in assay [18]. Besides, the figures for the inhibition in assay [19] and in assay [20] were 4.06% and -1.78%, respectively.

As for `c1ccc(Oc2ccc(Nc3ncc(-c4ccccc4)o3)cc2)cc1`, the inhibition came to 3.31% in [1]; 1.2% in assay [2]; 4.81% in [3]; 1.53% in [4]; 4.46% in assay [5]; 2.44% in [6]. The inhibition in assay [7] is 13.3%; in [8] it was 0.51%; in assay [9] it was -0.96%; in assay [10] it was 2.18%; in assay [11], 1.97%; in assay [12], 0.58%. The inhibition was -0.25% in assay [13]; 1.43% in [14]; 0.91% in [15]; 1.29% in assay [16]; 1.47% in assay [17]; 2.23% in [18]. In addition, the figures for the inhibition in assay [19] and in [20] were 1.97% and 0.01%, respectively.

As for `CS(=O)(=O)CCNCc1cc(-c2cc3c(Nc4ccc(OCc5cccc(F)c5)c(Cl)c4)ncnc3s2)cs1`, the inhibition amounted to 1.36% in assay [1]; 2.51% in [2]; 4.32% in assay [3]; 0.1% in [4]; 0.78% in assay [5]; 2.69% in assay [6]. The inhibition in [7] was 6.93%; in assay [8] it was -4.23%; in assay [9] it was -4%; in assay [10] it was 2.21%; in assay [11], 4.28%; in [12] it was 3.05%. The inhibition in assay [13] came out at 6.33%; in [14], 2.63%; in [15] it was 1.06%; in assay [16] it was 6.76%; in [17], 9.8%; in assay [18], 4.4%. The inhibition turned out to be 5.09% in [19] and 2.35% in assay [20].

For `CN1CCN(CCCNc2nc3ccc(Oc4ccc(NC(=O)Nc5cc(C(F)(F)F)ccc5F)cc4)cc3[nH]2)CC1`, the inhibition in assay [1] is -0.18%; in [2], 1.31%; in assay [3], 8.15%; in assay [4] it was 12.7%; in assay [5] it was 40.7%; in assay [6], 15%. The inhibition in assay [7] is 61.2%; in assay [8], -5.77%; in assay [9], 0.88%; in [10] it was 1.94%; in [11] it was 19.1%; in assay [12], -0.61%. Besides, the inhibition is -1.74% in [13]; -0.98% in assay [14]; 2.82% in assay [15]; 2.28% in assay [16]; 13.7% in [17]; 2.94% in assay [18]. The inhibition in assay [19] stood at 16.6%; in assay [20] it was 2.41%.

Turning to `Cc1ccc(C(=O)NC2CCC2)cc1-c1ccc(C(=O)NCC2CC2)cc1`, the inhibition in assay [1] is 1.12%; in assay [2], 0.84%; in assay [3], 4.82%; in assay [4], 1.31%; in assay [5] it was -0.61%; in assay [6], 0.07%. Besides, the inhibition in assay [7] is 1.62%; in assay [8], 0.48%; in [9], -2.49%; in assay [10], 1.07%; in assay [11], 1.69%; in [12], 1.57%. Moreover, the inhibition was 0.45% in assay [13]; 3.05% in [14]; 3.75% in assay [15]; 3.33% in [16]; 2.03% in assay [17]; 3.91% in assay [18]. The inhibition is 3.62% in assay [19] and -1.45% in assay [20].

Broadly, the inhibition is the drop in the measured response relative to a control, in per cent.
